By inhibition is commonly meant the relative decrease from the control value, in per cent.

The record followed here is PubChem BioAssay AID1974 (The Scripps Research Institute Molecular Screening Center, 2009).

Out of some 300,000 compounds screened, about 3,200 (1.1%) were called active.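 How the source made its calls: active means inhibition above the campaign mean inhibition plus 3 SD (cut at about 35% in these data); inactive means the rest.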 Only a selection was taken, and actives are over-represented in it overall.

In this assay the target is Glutathione S-transferase omega-1 (Homo sapiens) (UniProt P78417). As to the kind of experiment: human GSTO1 enzyme inhibition – biochemical, fluorescence polarization, counter-screen for RBBP9 inhibitor project, primary screen (AID 1974).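 Further: 0% = GSTO1-1 with DMSO and 100% = wells lacking GSTO1-1 enzyme.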 To be noted: recombinant GSTO1, activity-based probe fluorescence polarization; at 5.96 µM; hits give high values. (In general: Polarisation of emitted light reports the rotation of a fluorescent probe.)
Glutathione S-transferase omega-1 (Homo sapiens), sequence (P78417 whole entry, looked up): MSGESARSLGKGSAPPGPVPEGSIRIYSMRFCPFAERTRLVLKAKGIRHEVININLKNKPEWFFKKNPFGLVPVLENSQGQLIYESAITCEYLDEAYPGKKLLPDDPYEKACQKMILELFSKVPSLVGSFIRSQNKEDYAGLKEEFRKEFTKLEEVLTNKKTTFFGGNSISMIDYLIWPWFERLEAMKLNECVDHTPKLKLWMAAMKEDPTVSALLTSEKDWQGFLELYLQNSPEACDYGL
Consider `Cc1cc(Cl)c(S(=O)(=O)NCC2CCCO2)cc1OCC(N)=O` (stereo not drawn), for which the inhibition is -0.4% (inactive). For `Cc1cccc(C)c1NC(=O)CSc1ccc([N+](=O)[O-])cn1`, the inhibition is 5.11% (inactive). With `COc1ccc(COC(=O)NC(C(=O)O)c2ccccc2)cc1` (stereo not drawn), the inhibition is 8.98% (inactive). `COc1ccc2oc(=O)c(C(=O)NCc3ccccn3)cc2c1`: the inhibition was 3.7% (inactive).

Regarding `Cc1ccc(NC(=O)C2CC(=O)N(c3ccc4c(c3)OCCO4)C2)cc1S(=O)(=O)N1CCCCCC1` (stereo not drawn), the inhibition was 0.87% (inactive).

Regarding `Cc1csc2nc(O)c(C(=O)NCCN3CCOCC3)c(=O)n12`, the inhibition is -2.86% (inactive). On to `O=C(c1nnc(-c2ccc(Cl)cc2)o1)C1CCCC1`, for which the inhibition is -2.2% (inactive).

As to `O=C(Nc1cc(N2CCOCC2)ncn1)NC1(C(F)(F)F)Oc2ccc(Cl)cc2O1` (stereo not drawn), the inhibition was 57.4% (active). The result for `O=C(NCc1ccccn1)Nc1ccc(Cl)cc1` reads -3.8% (inactive); that for `N#CC1(NC(=O)COC(=O)CSc2ccc(F)cc2)CCCCC1`, 6.75% (inactive); that for `COc1cccc(N2CC(NC(=O)c3ccc4ccccc4c3)CC2=O)c1` (stereo not drawn), -0.99% (inactive).

`CSc1ccc(NC(=O)/C=C/C(=O)O)cc1`: the inhibition was 0.81% (inactive). With `CCOc1ccc(CCNC(=O)CN2C(=O)NC3(CCc4ccccc43)C2=O)cc1OCC` (stereo not drawn) the figure was 1.55% (inactive). As for `CC(=O)c1c(-c2ccccc2)c2ccccc2[nH]c1=O`, the inhibition was -2.94% (inactive). With `O=S(=O)(O)Oc1c[nH]c2ccccc12` the figure was 62.3% (active). With `COc1cccc(CC(=O)Nc2nc(-c3ccc(OC)c(OC)c3)cs2)c1` the figure was -14.6% (inactive); with `COCCn1c(SC(C)C(=O)NC2CC2)nnc1-c1cccc(C)c1` (stereo not drawn), 12.9% (inactive). On to `Oc1ccc(N=Nc2nccs2)c(O)c1`, for which the inhibition is 36.6% (active). On to `COc1cc(/C=C2/C(=O)NN(c3cccc(Cl)c3)C2=O)cc(Br)c1O`, for which the inhibition is -21.9% (inactive). Consider `CCOC(=O)c1c(-c2ccccc2)oc2cc(Br)c(O)c(C=O)c12`, for which the inhibition is 0.6% (inactive). The result for `COc1ccc(CNC(=O)C2(CC3CC(c4ccccc4)=NO3)CCN(C(=O)c3cccc(O)c3)CC2)cc1` (stereo not drawn) reads -2.65% (inactive); that for `CN(C)c1ccc(N/C=C/C(=O)C(F)(F)F)cc1`, 57.6% (active). Regarding `Cc1nn(C)c(C)c1NS(=O)(=O)c1ccc(OC(F)(F)F)cc1`, the inhibition is 5.1% (inactive). Take `CCOC(=O)N1CCC(NC(=O)COc2cc(=O)n(C)c3ccccc23)CC1`: the inhibition was -3.88% (inactive).

Take `Cc1cccc(N2CCN(c3ccc(NC(=O)/C=C\C(=O)O)cc3)CC2)c1`: the inhibition is 42.2% (active). Regarding `COc1cc(CC(=O)Nc2nc(-c3ccc(F)c(F)c3)cs2)cc(OC)c1OC`, the inhibition was -6.41% (inactive). Consider `C#CCOCCOCCOCCNc1nc(N2CCN(C(=O)CCCCCCCCCCNC(=O)Cn3cc(CCCCCN)nn3)CC2)nc(N2CCN(C(=O)CCCCCCCCCCNC(=O)[C@H](CO)n3cc(CCCSC)nn3)CC2)n1`, for which the inhibition is 4.11% (inactive). As for `CCOC(=O)/C=C/c1ccc(C(F)(F)F)cc1S(=O)(=O)NC(C)(C)C`, the inhibition is -1.78% (inactive). The result for `COc1ccc(NC(=O)CCC(=O)N2CCN(S(=O)(=O)c3ccc(C)cc3)CC2)c(OC)c1` reads -6.89% (inactive); that for `COCC(=O)Nc1c(I)c(C(=O)NCC(O)CO)c(I)c(C(=O)N(C)CC(O)CO)c1I` (stereo not drawn), 3.24% (inactive). As for `CS(=O)(=O)n1nc(-c2ccco2)nc1N`, the inhibition was -5.37% (inactive). On to `Cc1coc2c(O)cc3c(c12)OC1(N2CCCCC2)C(=O)NCCCC31` (stereo not drawn), for which the inhibition was 74.4% (active). In the case of `COc1cccc(NC(=O)CSc2nnc(-c3cccnc3)o2)c1`, the inhibition was -6.7% (inactive). As to `Cc1nc2ncnn2c(C)c1CCC(=O)N1CCN(C(=O)c2ccco2)CC1`, the inhibition was 50.8% (active). The result for `CC1CCN(C(=O)COC(=O)c2cc(S(=O)(=O)N3CCOCC3)ccc2Cl)CC1` reads -3.67% (inactive); that for `CC(=O)N(Cc1cc(=O)[nH]c2ccccc12)c1ccc(C)cc1C`, -13.1% (inactive); that for `COc1ccc(NC(=O)CSc2nnc(Cc3ccccc3)c(=O)n2N)cc1`, 36.1% (active).

Turning to `CCCC(=O)N1c2ccccc2NC2=C(C(=O)CCC2)C1c1ccc(F)cc1` (stereo not drawn), the inhibition is -0.62% (inactive).

Take `O=C(c1cc2cc(Br)cc(Br)c2oc1=O)N1CCOCC1`: the inhibition was 5.88% (inactive). As for `CC(=O)c1c(C)[nH]c(C(=O)CN2C(=O)NC(C)(C)C2=O)c1C`, the inhibition was -0.38% (inactive). The result for `COc1ccc(C(=O)Oc2ccc(-c3nnco3)cc2)cc1S(=O)(=O)N1CCOCC1` reads 8.84% (inactive); that for `COc1ccc(CCNc2cc(N3CCN(C(=O)c4ccccc4OC)CC3)ccc2[N+](=O)[O-])cc1OC`, 0.42% (inactive).

With `O=C(CSc1nc(=O)n2ccccc2n1)Nc1ccc2c(c1)OCCO2`, the inhibition was 3.74% (inactive). The result for `CCOC(=O)c1c(C)oc2cc(Sc3ccccc3)c(O)c(O)c12` reads 47.9% (active); that for `COc1cccc(N(C(=O)C2COc3ccccc3O2)C(C(=O)NC2CCCCC2)c2ccc(O)cc2)c1` (stereo not drawn), 0.47% (inactive); that for `Cc1ccc(S(=O)(=O)N2CCCCC2)cc1C(=O)N(C)CC(=O)Nc1cccc(F)c1`, 6.24% (inactive). With `Cc1ccc(S(=O)(=O)N2[C@@H](c3cccc(Cl)c3)C(C(=O)O)=CC[C@H]2c2ccc(Cl)c(Cl)c2)cc1` the figure was -207% (inactive); with `COc1ccccc1C1C(C#N)=C(N)Oc2c1c(-c1ccccc1)nn2-c1ccccc1` (stereo not drawn), 59.1% (active); with `O=C(NCCN1CCOCC1)c1cc(-c2cccs2)nc2ccccc12`, -2.35% (inactive).

`O=C(Cc1c(Cl)cccc1Cl)NC1CC1`: the inhibition was 3.33% (inactive).

`Cc1cc(NC(=O)C(C)N2C(=O)c3ccccc3S2(=O)=O)no1` (stereo not drawn): the inhibition is 12.5% (inactive). Turning to `CCOC(=O)c1ccccc1NC(=O)c1c(N)n(C)c(=O)[nH]c1=O`, the inhibition was -3.83% (inactive). The result for `Cn1c(NC(=O)c2ccccc2)nc2ccccc21` reads 4.42% (inactive); that for `C[n+]1ccccc1C1CCCC/C1=N\Nc1ccc([N+](=O)[O-])cc1[N+](=O)[O-]` (stereo not drawn), 45.5% (active); that for `CN(CC1CCCO1)S(=O)(=O)c1ccc(C(=O)Nc2ccc(F)cc2)cc1` (stereo not drawn), 2.1% (inactive).

As to `O=C(Nc1ccc(S(=O)(=O)Nc2nccs2)cc1)c1cc(=O)[nH]c2ccccc12`, the inhibition was -5.17% (inactive). With `Oc1cccc(/C=N/Nc2ccc(Cl)nn2)c1O` the figure was 73% (active). Regarding `COc1ccc(C(CNC(=O)c2ccc(NS(=O)(=O)c3ccc(F)c(C)c3)cc2)N(C)C)cc1` (stereo not drawn), the inhibition was -9.5% (inactive).
